Screening results deposited in PubChem by Johns Hopkins Ion Channel Center.
KCNQ2 pot = enhances the rat KCNQ2 potassium channel | O88943 | B-score at 10 µM | actives 0.54% (n = 310,000) | CHO-K1 KCNQ2, FluxOR thallium flux fluorescence; hits give high values;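 active = fluorescence ratio B-score at least 3 SD of library B-scores, with initial fluorescence B-score within 3 of them, cut at about 5.3 in these data; same plate scores as AID 2156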;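 note: B-score of peak minus minimum over baseline fluorescence ratio after K+ and Tl+ stimulus; positive B-score means potentiation of KCNQ2 with more thallium influx and brighter signal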
Target sequence (O88943 whole entry, looked up): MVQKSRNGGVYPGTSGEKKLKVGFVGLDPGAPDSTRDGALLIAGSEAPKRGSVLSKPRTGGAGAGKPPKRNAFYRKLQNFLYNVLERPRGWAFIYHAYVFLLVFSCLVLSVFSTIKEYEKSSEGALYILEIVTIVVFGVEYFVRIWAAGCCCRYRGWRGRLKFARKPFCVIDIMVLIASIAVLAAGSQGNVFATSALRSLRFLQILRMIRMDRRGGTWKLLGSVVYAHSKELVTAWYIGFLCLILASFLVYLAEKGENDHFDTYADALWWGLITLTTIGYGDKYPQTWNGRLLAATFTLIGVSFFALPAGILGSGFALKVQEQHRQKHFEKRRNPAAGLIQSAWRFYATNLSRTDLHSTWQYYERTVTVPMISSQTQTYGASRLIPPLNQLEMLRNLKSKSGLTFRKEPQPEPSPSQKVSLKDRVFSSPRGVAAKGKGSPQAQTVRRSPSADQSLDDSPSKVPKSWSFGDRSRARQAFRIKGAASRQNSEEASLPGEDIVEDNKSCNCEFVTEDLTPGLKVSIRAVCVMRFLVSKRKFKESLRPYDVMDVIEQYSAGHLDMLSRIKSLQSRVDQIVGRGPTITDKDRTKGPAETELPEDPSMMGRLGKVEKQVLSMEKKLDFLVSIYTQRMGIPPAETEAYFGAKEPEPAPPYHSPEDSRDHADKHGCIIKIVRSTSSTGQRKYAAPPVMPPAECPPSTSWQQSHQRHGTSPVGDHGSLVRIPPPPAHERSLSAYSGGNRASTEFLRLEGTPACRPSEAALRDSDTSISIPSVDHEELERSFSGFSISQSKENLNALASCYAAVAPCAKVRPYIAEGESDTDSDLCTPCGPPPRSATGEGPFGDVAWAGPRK
KCNQ2 block = blocks the rat KCNQ2 potassium channel; CHO-K1 KCNQ2, FluxOR thallium flux, 20 min; hits give low values; B-score at 10 µM; actives 1.1% (n = 310,000); AID 2156;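 active = fluorescence ratio B-score at most minus 3 library SDs, with starting brightness B-score within 2 library SDs, cut at about -5.5 in these data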
Each line names hits and unclear results; the compound was inactive in the other large screens. Compounds with a hit are over-represented: about 1.6% of the library has one in this group of screens.

COc1ccc(Cl)cc1Nc1ncnc2sc(C)c(S(=O)(=O)N3CCC(C)CC3)c12	KCNQ2 block -6.7
Cc1ccc2nc(NC(=O)c3ccco3)sc2c1	none
Cc1cccnc1NC(=O)CCNC(=O)c1ccc(Br)cc1	none
CCCC(=O)Nc1ccc(NC(=O)c2cc3ccccc3o2)c(OC)c1	none (no result: KCNQ2 pot)
O=[N+]([O-])c1cccc(NC(=S)Nc2nc(-c3ccccc3Cl)cs2)c1	none
COc1cccc(CC(=O)Nc2nc3c(s2)C(=O)CC(C)(C)C3)c1	none (no result: KCNQ2 pot)
Cc1ccc([N+](=O)[O-])cc1NC(=O)CN(C1CCCCC1)S(=O)(=O)c1ccc(Cl)cc1	KCNQ2 block -7.9
COc1cc2cc(C(c3nnnn3C3CCCC3)N3CCCCCC3)c(=O)[nH]c2cc1OC (stereo not given)	KCNQ2 block -11
COc1cc(Cl)c(C)cc1NC(=O)c1ccc(NS(=O)(=O)c2ccc(F)c(F)c2)cc1	none (no result: KCNQ2 pot)
CCN1CCN(C(=O)CN2C(=O)COc3ccc(S(=O)(=O)N4CCOCC4)cc32)CC1	none (no result: KCNQ2 pot)
CC(=O)c1ccc(Nc2cc(C)nc3c(C)cccc23)cc1	none (no result: KCNQ2 pot)
CCn1cnc2cc(NCc3nc4ccccc4n3C)ccc21	none (no result: KCNQ2 pot)
CCCCN(C(=O)/C=C/c1ccccc1)C1CCS(=O)(=O)C1 (stereo not given)	none
CN(CC(=O)Nc1ccc(OC(F)(F)F)cc1)C1CCCCC1	none (no result: KCNQ2 pot)
CCc1nnc(NS(=O)(=O)c2ccc(Nc3ccc4nonc4c3[N+](=O)[O-])cc2)s1	none
C=CCSc1nnc(NC(=O)c2nc(SCC)ncc2Cl)s1	none
O=C(O)CCc1cc(I)c(Oc2ccc(O)c(I)c2)c(I)c1	KCNQ2 pot 32.1
CC1=NN(C(=O)COc2ccccc2)C(O)(c2ccccc2)C1 (stereo not given)	none
O=C(NCc1ccc2c(c1)OCO2)NC12CC3CC(CC(C3)C1)C2	KCNQ2 pot 25
O=C(Nc1cccc(S(=O)(=O)N2CCCCC2)c1)c1ccc([N+](=O)[O-])o1	KCNQ2 pot 8.5
Cc1cc2c(SCC(=O)NC3CCCC3)ncnc2s1	none
CC(=O)N1c2ccc3ccccc3c2C(C)CC12CCCCC2 (stereo not given)	KCNQ2 block -6.63
COc1ccc(C(=O)N/C(=C\c2cn(S(=O)(=O)N(C)C)c3ccccc23)C(=O)NCCN2CCOCC2)cc1	none
O=C(Oc1c(-c2ccccc2Cl)oc2ccccc2c1=O)c1ccc(Cl)cc1	KCNQ2 block -6.9
COc1ccccc1C1CCN(C(=O)c2ccc(C(C)(C)C)cc2)CC1	KCNQ2 block -6.5
Cc1ccc(S(=O)(=O)NCCC(=O)Nc2ccc(C)cc2C(=O)c2ccccc2)cc1	KCNQ2 pot 5.4
CCN(CC)S(=O)(=O)c1ccc(N2CCCCC2)c(NC(=O)/C=C/c2cc(OC)c(OC)c(OC)c2)c1	KCNQ2 block -6.41
CCN(CC)S(=O)(=O)c1ccc(N2CCCCC2)c(C(=O)Nc2ccccc2N2CCOCC2)c1	KCNQ2 block -8
Nc1ccc2nc(-c3ccc(Cl)cc3)[nH]c2c1	none
COc1ccccc1NC(=O)/C(C#N)=C/c1cccnc1	none (no result: KCNQ2 pot)
Cc1ccc(NC(=O)/C(=C/c2ccco2)c2ccccc2)c(C)c1	none (no result: KCNQ2 pot)
C=CCn1c(=S)[nH]c2cc(C(=O)Nc3ccc(OC)c(OC)c3)ccc2c1=O	none (no result: KCNQ2 pot)
CCOC(=O)/C(=C\c1ccccc1)C(=O)c1cc(C(C)=O)c(Nc2ccccc2)s1	KCNQ2 block -8.1
O=C(CSc1nnc2ccccn12)N1CCc2ccccc21	none
CCOC(=O)CN1C(=O)C(C)(C)Oc2ccc(C(=O)Nc3ccccc3OC)cc21	KCNQ2 block -6.47
COc1ccc(OC)c(-c2csc(N(Cc3ccco3)C(=O)c3cccs3)n2)c1	none (no result: KCNQ2 pot)
CC(=O)c1cccc(NC(=O)COC(=O)[C@@H](NC(=O)OCc2ccccc2)C(C)C)c1	none (no result: KCNQ2 pot)
C(=C1/CCCC2=C1Nc1ncnn1C2c1ccccc1)/c1ccccc1 (stereo not given)	KCNQ2 block -6.5
COc1ccc(CC(NC(C)=O)C(=O)NC2CCN(C(=O)C3CCCCC3)CC2)cc1OC (stereo not given)	none
CCN(C(=O)c1ccc(NC(=O)Cc2ccccc2)cc1)c1ccccc1	none (no result: KCNQ2 pot)
CCN(C(=O)COC(=O)Cn1c(C)csc1=O)c1c(N)n(Cc2ccccc2)c(=O)[nH]c1=O	none (no result: KCNQ2 pot)
CCOc1ccc(N2C(=O)CC(N(CCc3ccc(OC)c(OC)c3)C(=O)/C=C/C(=O)O)C2=O)cc1 (stereo not given)	none
COc1cccc(/C=N/n2c(=S)n(C)c3cc(C)c(C)cc32)c1OC	KCNQ2 block -6.1
CCc1cccc(C)c1NC(=S)N(CCN(C)C)C(C)c1cccnc1 (stereo not given)	none (no result: KCNQ2 pot)
C=CCn1c(SCc2csc(C)n2)nc2sc3c(c2c1=O)CCCCC3	KCNQ2 block -8.1
COc1ccc(-c2nc(C3CCCCC3)c3cc(OC)ccc3n2)cc1	none (no result: KCNQ2 pot)
CC(=O)c1cnc2c(-c3ccccc3)c(C)nn2c1C	none (no result: KCNQ2 pot)
O=C(CCc1nc2ccccc2[nH]1)Nc1ccccc1F	KCNQ2 pot 6.57
Cc1cc(Nc2cccc([N+](=O)[O-])c2)c2cccc(C)c2n1	none (no result: KCNQ2 pot)
O=C(NNC(=S)NCc1ccccc1)c1ccc(Br)o1	none (no result: KCNQ2 pot)
CC1CCN(CC2C(=O)O[C@@H]3C[C@@]4(C)CCC[C@H](C)C4=C[C@H]23)CC(C)(C)C1 (stereo not given in full)	none (no result: KCNQ2 pot)
C=CCN1C(=O)C(Cc2ccc(OCC)cc2)S/C1=N\N=C\c1cccs1 (stereo not given)	KCNQ2 block -5.6
Cc1onc(-c2c(F)cccc2Cl)c1C(=O)OCC(=O)NC(c1ccccc1)c1ccccc1	KCNQ2 block -5.6
CCCCn1c(=N)n(CC(=O)c2ccco2)c2ccccc21	none
Cc1cc(=O)[nH]c2ccccc12	none (no result: KCNQ2 pot)
CCN(CC(=O)Nc1ccccc1C(F)(F)F)C(=O)c1oc2ccc(OC)cc2c1C	KCNQ2 block -6
O=C(NCC(=O)N1CCN(c2ccccc2O)CC1)c1cccs1	none (no result: KCNQ2 pot)
Cc1cnc(NC(=O)c2cccs2)s1	none
CCOC(=O)/C(C(=Nc1ccccc1)Nc1ccccc1)=C(\C)O	none (no result: KCNQ2 pot)
CC(=O)c1cccc(NC(=O)C(OC(=O)c2cccc(S(=O)(=O)N(C)c3ccccc3)c2)c2ccccc2)c1 (stereo not given)	KCNQ2 block -5.5
Cc1ccc(NC(=O)c2ccc3c(c2)N(CC(=O)N2CCCCC2)C(=O)C(C)(C)O3)cc1	KCNQ2 block -7.89
Cc1ccc2[nH]c3c(c2c1)SC(C)(C)CC3=O	none (no result: KCNQ2 pot)
NC(N)=NS(=O)(=O)c1ccc(NC(=S)NC(=O)Cc2ccc(Cl)cc2)cc1	none
CC(=O)c1cccc(OCC(O)CNCCOc2ccc(C)cc2)c1 (stereo not given)	none (no result: KCNQ2 pot)
CCC(Oc1ccccc1)C(=O)Nc1ccccc1N1CCCC1 (stereo not given)	none (no result: KCNQ2 pot)
CC(=O)c1cc2c(cc1NC(=O)c1ccc(Cl)cc1)OCCO2	none
CC(/C=C1\SC(=S)N(NS(=O)(=O)c2ccc(C)cc2)C1=O)=C\c1ccccc1	KCNQ2 pot 21
O=C(O)Cn1c(=O)c2c3c(sc2n(Cc2ccccc2F)c1=O)CCCC3	KCNQ2 block -6.2
CCCCOC1(c2ccccc2)OC(=O)c2ccccc21 (stereo not given)	none (no result: KCNQ2 pot)
CCN(C(=O)/C=C/c1ccccc1)C1CCCCC1	KCNQ2 block -5.8
COc1ccc(C(CNC(=O)c2oc3ccc(OC)cc3c2C)N2CCCC2)cc1 (stereo not given)	none (no result: KCNQ2 pot)
CCC(CC)c1nnc(NC(=O)C2CC(=O)N(C3CCCC3)C2)s1 (stereo not given)	none (no result: KCNQ2 pot)
O=C(CCNC(=O)c1ccc([N+](=O)[O-])cc1)Nc1ccc(F)c(F)c1F	none
COc1ccccc1C(=O)NC(=Nc1nc2ccccc2o1)NC(=O)c1ccccc1OC	KCNQ2 block -14
Cc1ccc(NC(=O)/C(=C/c2cccc([N+](=O)[O-])c2)NC(=O)C2CCCCC2)cc1	none
Cc1ccccc1OCC(=O)Nc1ccc(N2CCN(C(=O)c3ccco3)CC2)cc1	none
